# PubChem BioAssay AID720706 (Broad Institute, 2013)
# The campaign covered roughly 350,000 compounds. About 5,500 (1.6%) were called active.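 How the source made its calls: active means significant combined selectivity score with lowered wild-type GFP, culture density cut under 30%, mutant RFP and density less affected; inactive means any of these conditions unmet.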 Shown is part of a subset that was picked to be rich in actives.
# Assay: GFP drop in mixed WT/humanized-ribosome E. coli culture – GFP/RFP fluorescence, OD600, single point, bacterial rRNA inhibitor project, primary screen (AID 720706)
# Details: E. coli WT GFP vs humanized-ribosome RFP mutants, 24 h; GFP signal change (wild-type ribosome): stronger effect = lower value, DMSO median 0, no signal -100; OD600 change: measured here: OD600 growth, DMSO median 0, no signal -100; RFP signal change: measured here: RFP humanized mutant strains, DMSO median 0, no signal -100, concentration not given here
SMILES,GFP signal change (wild-type ribosome),OD600 change [%],RFP signal change [%]
O=C(NCCS(=O)(=O)N1CCN(c2ccccc2F)CC1)c1ccc(Br)o1,-32% (active),-25.8,-5.03
CN[C@H]1C[C@H]2c3[nH]c4c(-c5ccccc5)cccc4c3CCN2C(=O)[C@H]1[C@H](C)O,-35.6% (inactive),-70.1,-2.51
Cc1ccccc1S(=O)(=O)NC(=O)C1(C)CCN1C(=O)C1(c2ccc(Cl)cc2)CC1 (stereo not drawn),-15.3% (active),13,7.67
COc1ccc(S(=O)(=O)Nc2ccc3c(c2)C(=O)N(C)C[C@@H](OC)[C@H](C)CN(C(=O)NC(C)C)[C@H](C)CO3)cc1,2.15% (inactive),-6.48,0.485
O=C(NCc1nnc(SCC(=O)N2CCC(Cc3ccccc3)CC2)o1)c1ccco1,-22.9% (active),-18.5,-1.19
COCC(=O)Nc1ccc2c(c1)C(=O)N(C)[C@H]1CC[C@@H](CC(=O)NCc3cccc(F)c3)O[C@H]1CO2,3.46% (inactive),6.34,1.53
O=C(N/N=C/c1cccc(O)c1)c1cc2c(ccc3ccccc32)o1,-16.9% (inactive),-25.4,6.33
Cc1noc(C)c1S(=O)(=O)N(C)C[C@@H]1OCCCC[C@H](C)Oc2ccc(NC(=O)CCC(F)(F)F)cc2C(=O)N([C@H](C)CO)C[C@H]1C,-0.425% (inactive),1.3,2.1
COCC#Cc1ccc2c(c1)O[C@H](CN(C)Cc1ccc3c(c1)OCO3)[C@H](C)CN([C@H](C)CO)S2(=O)=O,-2.4% (inactive),-9.34,-0.135
CCOC(=O)C(=Cc1ccccc1OC)C(=O)OCC,-1.94% (inactive),-6.41,-3.6
COCC(=O)N1CC(=O)N2[C@H](C1)[C@H](c1ccc(C#CC3CCCCC3)cc1)[C@@H]2CO,2.23% (inactive),2.33,1.49
O=C(Nc1ccc2c(c1)OCO2)C1CC1(Cl)Cl (stereo not drawn),-1.64% (inactive),3.17,-2.98
CN(C)C(=O)[C@H]1[C@H](CO)[C@H]2Cn3c(ccc(-c4ccc(F)cc4)c3=O)[C@H]2N1C(=O)c1ccccn1,3.15% (inactive),9.51,0.335
Cc1ccc(NC(=O)N2CCC(c3nc4c(nnn4Cc4c(F)cccc4Cl)c(=O)[nH]3)CC2)cc1,-32.9% (active),-18.6,-4.28
COc1ccc2c3c(n(C)c2c1)[C@H](CO)N(C(=O)Cc1ccccc1)CC31CCN(C)CC1,4.41% (inactive),5.73,-1.31
Cc1ccc2c(N)c(C(=O)c3ccccc3)sc2n1,-33.7% (active),-0.632,-10.4
CC1CCCCC12NC(=O)N(CC(=O)OCC(=O)NCc1ccc(F)cc1)C2=O (stereo not drawn),-2.84% (inactive),-0.669,-1.07
COc1cccc(S(=O)(=O)N2CCCCN3[C@H](CO)[C@H](c4ccc(C#CC5CC5)cc4)[C@H]3C2)c1,-57.8% (inactive),-71,-6.51
C[C@@H]1CCCCO[C@H](CN(C)C(=O)NC2CCCCC2)[C@@H](C)CN([C@H](C)CO)C(=O)c2cc(NC(=O)CCC(F)(F)F)ccc2O1,-0.169% (inactive),-3.94,-2.49
CC(=O)N(C)C[C@@H]1Oc2ccc(N)cc2CC(=O)N(C)C[C@H]1C,1.8% (inactive),0.888,-1
COc1ccc(C(=O)NC2CCN(C(=O)Nc3ccc(F)cc3)CC2)cc1,3.88% (inactive),11.7,-0.144
